From PubChem BioAssay (NCI) come the findings set out here.

About 83,000 compounds went through this panel and 20% of them were active in at least one assay; those are over-represented in the sample as a whole.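 For each line, cells grew in 96-well plates with the test compound present at a single concentration for 48 hours.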 Activity calls are given as the source filed them.

The experiment deals with NCI-H522 lung. Briefly: NCI-60 one-dose screen, 48 h (100 = growth as untreated, 0 = no growth, -100 = all killed). The settings on record: 10 µM unless noted. How it is done:
Growth inhibition of the NCI-H522 human Non-Small Cell Lung tumor cell line is measured as a screen for anti-cancer activity. Cells are grown in 96 well plates and exposed to the test compound for 48 hours. Compounds are tested at a single concentration, which is 10^-5 M for most compounds. The reported endpoint is percent growth (GI% or GIPRCNT), where numbers from 0 - 100% represent growth inhibition, and numbers from -100% - 0 represent cell death. For example, a value of 40 represents 60% growth inhibition. A value of 0 means no net growth occurred over the course of the experiment. A value of -40 indicates 40% of cells at the beginning of the experiment died by the end of the experiment. A value of -100 means all cells are dead at the end of the experiment.
NCI-60 Human Tumor Cell Lines Screen was performed using the standard one-dose NCI protocol, which is described in more detail at https://dtp.cancer.gov/discovery_development/nci-60/default.htm.
Compounds with GIPRCNT values below 10 were considered active. Activity score was based on GIPRCNT using the following formula: […]
Score is 0 for GIPRCNT values of 100 or above, 50 for GIPRCNT values of 0, and 100 for GIPRCNT values of -100.
As to `CCCCn1c(=O)c2c(nc(NCCc3ccc(O)c(O)c3)n2CCC)n(CCCC)c1=O`, the growth was -0.778% (active). To `Cc1c(C(=O)NC(Cc2ccccc2)C(O)C(=O)NCc2ccc(F)cc2)[nH]c2ccccc2c1=O` (stereo not given) belongs 93.5% (inactive); to `O=c1oc2ccccc2c(Cl)c1Cl`, 22.9% (inactive); to `Cc1cc(NCc2cc(Nc3ccnc4cc(Cl)ccc34)ccc2F)nc(N2CCOCC2)n1`, 21.8% (inactive). Take `N#Cc1c(-c2cccc(Cl)c2)cc(-c2cccc(Cl)c2)[nH]c1=O`: the growth was 64.4% (inactive).

Consider `Cn1c(I)c(C#C[Si](C)(C)C)c(=O)n(C(=O)c2ccccc2)c1=O`, for which the growth is -66.2% (active).

As for `N#Cc1nc(C#N)c(Sc2ccccc2)c(Sc2ccccc2)c1Sc1ccccc1`, the growth was -67.2% (active). With `CNS(=O)(=O)c1n[nH]nc1-c1cc(C(C)(C)C)c(O)c(C(C)(C)C)c1`, the growth was 80.2% (inactive).

Consider `CCN(CC)S(=O)(=O)c1cccc(-c2ccc3c(NC(=O)C4CC4)n[nH]c3c2)c1`, for which the growth is -17% [6.25 µM] (active). Under `CC1SC(c2ccc(OCc3ccccc3)cc2)N(NC(=O)C(O)(c2ccccc2)c2ccccc2)C1=O` (stereo not given) stands 24.4% (inactive); under `O=C1C=C[C@]2(C[C@@H](c3cccc(C(F)(F)F)c3)O[C@@H](c3cccc(C(F)(F)F)c3)O2)O1`, -78.8% (active); under `CCN(CC)c1ccc2nc3c4ccccc4c(=NC(=O)c4ccccc4-c4c5ccc(N(CC)CC)cc5[o+]c5cc(N(CC)CC)ccc45)cc-3oc2c1`, -5.73% (active). Under `Cc1cc(=O)[nH]c(N=Nc2c(O)[nH]c3ccccc23)n1` stands 103% (inactive); under `CC/C=C1/C(=O)C=C[C@@H]1C/C=C\CCCC(=O)O`, 24% (inactive). For `COc1ccc(N=C(c2ccccc2)C2C(=O)c3ccccc3C2=O)cc1`, the growth is 67% (inactive). To `N#CC1=C(c2ccc(Br)cc2)NC(SCC(=O)c2ccc(Br)cc2)NC1=O` (stereo not given) belongs 99.5% (inactive); to `O=C(COc1ccc(/C=C2\Oc3ccccc3C2=O)cc1)Nc1nc2ccccc2s1`, -79.9% (active); to `COc1cccc(-c2nn(-c3ccccc3)cc2-c2ccnc(NCCCNC(=O)c3cccc(C(F)(F)F)c3)c2)c1`, 0.301% (active).

For `CCOc1c(C#N)nnc2c(C#N)c(NC(=O)c3ccccc3)nn12`, the growth was 95% (inactive). To `N#Cc1c(-c2cccc(Cl)c2)cc(-c2cccc(F)c2)[nH]c1=O` belongs 85% (inactive). Consider `Cc1ccc(NS(=O)(=O)c2ccc3c(c2)C(=O)CC(c2ccc(C(=O)C(C)C)cc2)N3)cc1C` (stereo not given), for which the growth is 60.5% (inactive). Under `O=c1c2c3c(sc2nc(N/N=C/c2ccc(Br)cc2)n1Cc1ccccc1)CCCC3` stands 61.2% (inactive). Under `C=C1C(=O)O[C@H]2[C@H]1CC/C(COC(=O)C(=O)c1c[nH]c3ccc(OC)cc13)=C\CC[C@@]1(C)O[C@@H]21` stands -61.3% (active).

For `COC(=O)[C@]12CC[C@@H](C)[C@H](C)[C@@H]1C1=CC[C@@H]3[C@@]4(C)C(C=O)=C[C@@](C)(COC(=O)/C=C/c5ccccc5)[C@@H]4[C@H](O)C[C@@]3(C)[C@]1(C)CC2`, the growth is -16.3% (active). To `COc1ccc(-c2nc3c(c(=O)n2C(C)=O)C(c2ccc(Cl)cc2)c2sc4c(Cl)cccc4c2O3)cc1` (stereo not given) belongs -45.6% (active). To `COc1ccc(-c2cc(-c3cc(OC)ccc3OC)nc(SCC(=O)c3ccccc3)c2C#N)cc1` belongs 79% (inactive); to `Cc1ccc(C(=O)COc2cccc(/C=C3\Oc4ccccc4C3=O)c2)cc1`, 78.2% (inactive); to `COC(=O)[C@]12CC[C@@H](C)[C@H](C)[C@@H]1C1=CC[C@@H]3[C@@]4(C)C(C=O)=C[C@@](C)(COC(C)=O)[C@@H]4[C@H](O)C[C@@]3(C)[C@]1(C)CC2`, -35% (active). For the compound `CCOc1ccccc1-c1cc(-c2cccs2)c(C#N)c(=O)[nH]1`, the growth was 75.5% (inactive).

As for `COC(=O)c1ccc(C2Nc3ccc(S(=O)(=O)Nc4ccc(C)c(C)c4)cc3C3OCCC23)cc1` (stereo not given), the growth was 52.6% (inactive). `O=C1/C(=C\c2c[nH]c3ccccc23)c2ccccc2N1c1c(Cl)cccc1Cl`: the growth is -57.9% (active). To `CCCCCCCCCCCCCCCCCCOc1ccc(CC(=O)OCC[N+]2(C)CCCC2)cc1` belongs 96.8% (inactive); to `CCN(CC)CCCCCCNc1cc(OC)c(Cl)c2cccnc12`, 81.1% (inactive). Consider `CCc1ccccc1NC(=O)/C(C#N)=C/c1ccc(OC)cc1`, for which the growth is 91.4% (inactive). Under `COc1c(CCC[P+](c2ccccc2)(c2ccccc2)c2ccccc2)cc2c(c1OC)OCO2` stands -11.8% (active). On to `NC(=O)c1ccc[n+]([C@@H]2O[C@H](COP(=O)([O-])OP(=O)(O)OC[C@H]3O[C@@H](n4cnc5c(N)ncnc54)[C@H](O)[C@@H]3O)[C@@H](O)[C@H]2O)c1`, for which the growth was 105% (inactive). Under `O=c1c2cc(F)ccc2sc2c(NCCCN3CCCC3)nc3ccccc3c12` stands 25.1% (inactive); under `COc1cccc(-c2nc3sccn3c2-c2ccnc(NCCNS(=O)(=O)c3ccc(C(F)(F)F)cc3)c2)c1`, 55.7% (inactive); under `CS(=O)c1cccc(-c2ccc3nc(N)n(-c4ccc(C(F)(F)F)cc4)c(=O)c3c2)c1` (stereo not given), 80.8% (inactive). Consider `CN(C)CC1C(=O)O[C@H]2[C@H]1CC/C(COC(=O)c1cc3ccccc3[nH]1)=C\CC[C@@]1(C)O[C@@H]21` (stereo not given in full), for which the growth was -91.2% (active).
